Among the test systems are HCT-15 colon; HT29 colon; SNB-75 CNS; SNB-19 CNS; U251 CNS; PC-3 prostate; SK-MEL-5 melanoma; UACC-62 melanoma; LOX IMVI melanoma; SK-MEL-28 melanoma; SK-MEL-2 melanoma; EKVX NSCLC; SN12C renal; UO-31 renal; TK-10 renal; ACHN renal; CAKI-1 renal; A498 renal; CCRF-CEM leukemia; MOLT-4 leukemia.
Common to all, as to experiment: NCI-60 one-dose screen, 48 h (100 = growth as untreated, 0 = no growth, -100 = all killed)
Holding throughout (settings): 10 µM unless noted

Several values for one entry are separate records, joined by “and”; a condition that tells them apart may be missing. Identical values can stand only once. About 83,000 compounds went through this panel and 20% of them were active in at least one assay; those are over-represented in the sample as a whole.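 48-hour exposure, single concentration, 96-well plates; percent growth endpoint where 0 means no net growth. Active: below 10.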 Unmarked numbers belong to inactive results. Activity calls are given as the source filed them.

Consider `COc1ccc(C(CC(=O)c2ccc3c(c2)OCO3)C(=O)O)cc1OC` (stereo not given), for which the growth is 122% and 109% in the assay on HCT-15 colon; 103% and 96.3% in the assay with HT29 colon; 110% and 88.3% in the assay on SNB-75 CNS; 110% and 97.6% in the assay on SNB-19 CNS; 102% in the assay with U251 CNS; 87.4% and 105% in the assay with PC-3 prostate. Besides, the growth was 108% and 102% in the assay on SK-MEL-5 melanoma; 111% and 112% in the assay on UACC-62 melanoma; 95.6% and 98.4% in the assay with LOX IMVI melanoma; 122% and 106% in the assay on SK-MEL-28 melanoma; 114% and 87.8% in the assay with SK-MEL-2 melanoma; 99.9% in the assay with EKVX NSCLC. The growth is 98% and 102% with SN12C renal; 113% and 83.3% in the assay on UO-31 renal; 109% and 108% in the assay on TK-10 renal; 118% and 98.7% in the assay with ACHN renal; 91.4% and 95.3% in the assay on CAKI-1 renal; 104% and 106% with A498 renal. The growth is 96% and 97.5% in the assay on CCRF-CEM leukemia; 108% and 96.1% with MOLT-4 leukemia.

Consider `C=C(CNCCO)[C@@H]1CC[C@]2(CO)CC[C@]3(C)[C@H](CC[C@@H]4[C@@]5(C)CCC(NCCc6ccc(O)cc6)C(C)(C)[C@@H]5CC[C@]43C)[C@@H]12` (stereo not given in full), for which the growth in the assay on HCT-15 colon was -88.4% (active); in the assay with HT29 colon, -68.7% (active); in the assay with SNB-75 CNS, -97.8% (active); with SNB-19 CNS it was -72.9% (active); in the assay on U251 CNS it was -92.7% (active); in the assay on PC-3 prostate, -43.4% (active). The growth in the assay on SK-MEL-5 melanoma is -95.3% (active); with UACC-62 melanoma it was -81.5% (active); in the assay on LOX IMVI melanoma, -89.8% (active); in the assay on SK-MEL-28 melanoma it was -94.1% (active); in the assay on SK-MEL-2 melanoma, -84.1% (active); in the assay with EKVX NSCLC, -75.3% (active). Besides, the growth is -73.7% (active) in the assay with SN12C renal; -95.4% (active) in the assay on UO-31 renal; -89.4% (active) in the assay with TK-10 renal; -96.6% (active) in the assay with ACHN renal; -85.8% (active) in the assay with CAKI-1 renal; -87.5% (active) in the assay on A498 renal. Also, the values for the growth with CCRF-CEM leukemia and with MOLT-4 leukemia were -28.5% (active) and -30.3% (active), respectively.

Regarding `CC[C@H](C)[C@H](NC(=O)[C@H](CCCCN)NC(=O)[C@H](CCCCN)NC(=O)[C@@H](NC(=O)[C@@H](NC(=O)[C@@H](N)Cc1cnc[nH]1)[C@@H](C)CC)[C@@H](C)CC)C(=O)N[C@@H](CCCNC(=N)N)C(=O)N[C@H](C(=O)N[C@@H](Cc1c[nH]c2ccccc12)C(=O)N[C@@H](Cc1ccc(O)cc1)C(=O)N[C@@H](CCCNC(=N)N)C(=O)N[C@@H](CCCCN)C(=O)N[C@@H](C)C(=O)N[C@@H](Cc1c[nH]c2ccccc12)C(=O)N[C@@H](Cc1cnc[nH]1)C(=O)N[C@H](C(=O)N[C@@H](CC(C)C)C(=O)NCC(=O)N[C@@H](CCCCN)C(=O)N[C@H](C(N)=O)C(C)C)C(C)C)[C@@H](C)O`, the growth in the assay on HCT-15 colon is 21.4%; with HT29 colon it was 60.4%; with SNB-75 CNS, 72.7%; in the assay with SNB-19 CNS, 58.6%; with U251 CNS, 20.2%; in the assay with PC-3 prostate, 67.1%. Further, the growth is 13.2% in the assay with SK-MEL-5 melanoma; -56.3% (active) in the assay with UACC-62 melanoma; 70.5% in the assay with LOX IMVI melanoma; 18.9% in the assay on SK-MEL-28 melanoma; 12.7% in the assay on SK-MEL-2 melanoma; -26.4% (active) in the assay with EKVX NSCLC. The growth is 12.1% in the assay on SN12C renal; 81.9% in the assay with UO-31 renal; -16.8% (active) with TK-10 renal; 70.8% in the assay with ACHN renal; 17.5% in the assay with CAKI-1 renal; 66.2% in the assay with A498 renal. Also, the values for the growth in the assay on CCRF-CEM leukemia and in the assay with MOLT-4 leukemia were 76.2% and 56.7%, respectively.

`O=c1ccc2nc(-c3ccccn3)nn(-c3ccccc3)c-2c1`: the growth with HCT-15 colon is -48% (active); with HT29 colon, -44.2% (active); in the assay on SNB-75 CNS it was 98.4%; in the assay with SNB-19 CNS it was 98.9%; with U251 CNS, 98.3%; with PC-3 prostate, 89%. For the same compound, the growth in the assay on SK-MEL-5 melanoma was 36%; with UACC-62 melanoma, 72.7%; with LOX IMVI melanoma, 11.7%; in the assay on SK-MEL-28 melanoma it was 70.7%; with SK-MEL-2 melanoma, 106%; in the assay with EKVX NSCLC, 115%. Further, the growth in the assay with SN12C renal was 84.6%; with UO-31 renal, 40.1%; in the assay with TK-10 renal it was -70.9% (active); in the assay on ACHN renal, -84.7% (active); with CAKI-1 renal it was 72.5%; in the assay with A498 renal it was 91.9%. Besides, the growth is 8.49% (active) in the assay on CCRF-CEM leukemia and 5.56% (active) in the assay on MOLT-4 leukemia.

`Nc1nc(N)c2c(n1)NC(c1ccc(Cl)cc1)CC(c1cccc(Nc3ccncc3)c1)=N2` (stereo not given): the growth was 71.5% with HCT-15 colon; 21% in the assay on HT29 colon; 67.2% in the assay on SNB-75 CNS; 61.8% with SNB-19 CNS; 34.6% in the assay with U251 CNS; 38.2% in the assay with PC-3 prostate. The growth was 52.1% with SK-MEL-5 melanoma; 69.2% in the assay with UACC-62 melanoma; 25.4% in the assay on LOX IMVI melanoma; 72.2% in the assay on SK-MEL-28 melanoma; 76.3% in the assay on SK-MEL-2 melanoma; 62.1% with EKVX NSCLC. The growth is 53% in the assay with SN12C renal; 90.6% with UO-31 renal; 113% with TK-10 renal; 73.5% in the assay with ACHN renal; 73.7% in the assay with CAKI-1 renal; 81.1% with A498 renal. Besides, the growth in the assay with CCRF-CEM leukemia was 32.7%; in the assay with MOLT-4 leukemia, 38.1%.

As to `O=C(Cc1ccc(F)cc1)c1ccccc1`, the growth in the assay on HCT-15 colon was 108%; in the assay with HT29 colon, 109%; with SNB-75 CNS, 100%; in the assay with SNB-19 CNS, 109%; in the assay with U251 CNS, 106%; with PC-3 prostate, 91.4%. For the same compound, the growth in the assay on SK-MEL-5 melanoma was 110%; in the assay on UACC-62 melanoma it was 106%; with LOX IMVI melanoma, 102%; in the assay on SK-MEL-28 melanoma it was 114%; with SK-MEL-2 melanoma, 114%; in the assay with EKVX NSCLC, 113%. In addition, the growth was 99.4% with SN12C renal; 95.6% in the assay on UO-31 renal; 104% in the assay with TK-10 renal; 110% with ACHN renal; 106% with CAKI-1 renal; 99.8% in the assay on A498 renal. The growth in the assay with CCRF-CEM leukemia is 88%; in the assay on MOLT-4 leukemia, 93.1%.

(Values after PubChem BioAssay (NCI).)
